Results taken from PubChem BioAssay AID652104 (National Center for Advancing Translational Sciences (NCATS), 2013).
About 7,200 (1.8%) of roughly 410,000 compounds were called active. Not shown: some 7% with an inconclusive outcome. The full list was thinned out, with actives kept by preference. A number with no mark means an inactive call. Calls follow the shape of the dose curve; as a rule, active = well fitted activation curve with a large enough effect; inconclusive = small, poorly fitted or top-dose-only effect, or another doubt; inactive = no such curve, though single readings can be large or run the other way.

Assay: qHTS of TDP-43 Inhibitors; also: nearly all actives have a fitted effect of over 50% in size; as to growth rescue (activation): % of control where 0% means no effect
Conditions: TDP-43 expressing yeast growth rescue, BacTiter-Glo, 24 h; series mostly up to 46.1 µM; growth rescue (activation): at the top concentration
Description: The goal of this project is to identify new chemical probes capable of reversing the toxicity associated with TDP-43 which is associated with frontotemporal lobar degeneration and amyotrophic lateral sclerosis. These compounds will provide a complementary approach to deciphering the tangled mechanisms of toxicity and protection that we have uncovered through genome-wide genetic screens and are beginning to uncover in a large-scale proteomics analysis with mass spectroscopy.
To this end, a miniaturized assay was developed to be screened against the Molecular Libraries Small Molecule Repository (MLSMR) to discover TDP-43 inhibitors. Please note that in the set-up this yeast-based assay compounds that inhibit as TDP-43, have a read-out as activators.
NIH Chemical Genomics Center [NCGC]
NIH Molecular Libraries Probe Centers Network [MLPCN]
Assay Submitter (PI): Susan Lindquist, Whitehead Institute/MIT
Dispense 2.5 microL yeast galactose medium per 1536-well plate, pin compound, dispense 2.5 microL TDP-43 expressing yeast in galactose medium at OD600=0.02 (pregrown in raffinose medium to mid-log phase) per well, incubate for 24 hr at 30 deg C, and cell growth will be measured using 5 microL of Bactiter/Glo reagent to entire plate and read using Luminescence Protocol in ViewLux.
Potency is read from the fitted curve at half-maximal effect.

| SMILES | growth rescue (activation) [%] | Potency |
| --- | --- | --- |
| Cn1cc(S(=O)(=O)Nc2ccc(Cl)cc2Cl)c(=O)n(C)c1=O | -9.05 | – |
| COc1ccc(S(=O)(=O)Nc2ccc(O)c(Sc3nc4ccccc4s3)c2)cc1 | – | 31.6 µM (active) |
| CCn1c(CNS(=O)(=O)c2ccc(Cl)cc2)n[nH]c1=S | -8.25 | – |
| O=C(NCCc1ccccn1)c1ccc(COc2ccccc2)o1 | 17.8 | – |
| Nc1cccc(-c2cncc(N3CCN(Cc4ccccn4)CC3)n2)c1 | -0.5 | – |
| COC(=O)c1c(-c2ccc(C)cc2)csc1N | – | 12.6 µM (active) |
| CCn1c(COc2ccc(OC)cc2)nnc1SCC(=O)Nc1cc(OC)ccc1OC | – | 17.8 µM (active) |
| O=C(CCc1nc(CN2CCN(S(=O)(=O)c3ccc(F)cc3)CC2)no1)N1CCCCC1 | 1.71 | – |
| COc1cccc(Cn2c(SCc3ccc(C(=O)N4CCC(C)CC4)cc3)nc3ccncc32)c1 | 1.69 | – |
| CC(=O)Nc1ccc(-c2ccnc3c2CC(C(=O)NC(C)C)O3)cc1 (stereo unspecified) | 22.5 | – |
| CCOC(=O)c1cc(-c2ccccc2)n(CCC(=O)Nc2ccccc2CC)c1C | -0.302 | – |
| COc1cc(OC)c(OC)cc1CN1CCN(C(=O)c2cccc3ccccc23)CC1 | -19.7 | – |
| Cc1cccc(NC(=O)CSC(N)=O)c1C | -0.179 | – |
| Cc1ccc(Nc2nc3ccccc3nc2-n2nc(C)cc2C)c(Cl)c1 | 27.7 | – |
| COc1ccc(NC(=O)CCCN2C(=O)CCn3nc(-c4cn(C)c5ccccc45)cc32)cc1OC | 14.9 | – |
| COc1ccc(-n2c(C)csc2=S)cc1 | 14.9 | – |
| O=C(NCCCc1ccccc1)c1ccc2c(c1)sc1nc(-c3ccc(F)cc3)cn12 | 1.87 | – |
| COc1ccc(N)c(C)c1 | 28 | – |
| Cc1cc(C)cc(NC(=O)CCCc2nc(-c3ccccc3Cl)no2)c1 | 6.99 | – |
| Cc1ccc2nc(-c3ccccc3)c(CC3CCCCC3)n2c1 | 0 | – |
| Cc1nc(-c2ccc(F)cc2)c(CC(=O)N2CCN(S(=O)(=O)c3ccc(F)cc3)CC2)s1 | 23.4 | – |
| COc1ccc(C)cc1Nc1nc2ccccc2c2nnc(C)n12 | 14.7 | – |
| COc1cccc(-c2nnc(SCC(=O)N3CCC(C)CC3)o2)c1 | 42.2 | – |
| O=C(Oc1ccc(C(=S)N2CCOCC2)cc1)c1ccc(F)cc1 | – | 7.08 µM (active) |
| CCOc1ccccc1C(=O)NCC(c1ccc(N(C)C)cc1)N1CCCC1 (stereo unspecified) | 10.1 | – |
| COC(C[C@H](O)CC(=O)[C@@H](C)OCc1ccccc1)OC | 18 | – |

| SMILES | growth rescue (activation) [%] | Potency |
| --- | --- | --- |
| CC(C)Oc1c(Br)cc(Br)cc1/C=N/NC(N)=S | 18 | – |
| CCc1noc(C)c1C(=O)N1CCN(S(=O)(=O)c2cccc(C(F)(F)F)c2)CC1 | 15.9 | – |
| N#Cc1ccc(C(C(=O)NCc2ccccc2)n2c(=O)c(-c3ccco3)nc3ccccc32)cc1 (stereo unspecified) | 16.3 | – |
| CC(C)(C)c1ccc(S(=O)(=O)N2CCN(C(=O)c3cc(-c4ccc(Br)cc4)n[nH]3)CC2)cc1 | 10.9 | – |
| COc1cccc(CNCc2c(C(=O)O)n(Cc3ccc(C)cc3)c3cc(C)ccc23)c1OC | -5.18 | – |
| COCCCNc1ccn2nc(-c3ccc(CC(C)C)cc3)cc2n1 | – | 17.8 µM (active) |
| O=C(O)c1ccccc1CSc1nc2ccccc2s1 | – | 12.6 µM (active) |
| Cc1cccc(CCNS(=O)(=O)c2ccc(S(=O)(=O)NC3CCCC3)cc2)c1 | -9.75 | – |
| Cc1ccc(NC(=O)C2CCN(S(=O)(=O)c3cc(-c4noc(C)n4)ccc3C)CC2)c(C)c1 | -6.47 | – |
| COC(C/C=C/C(=O)[C@@H](C)OCc1ccccc1)OC | – | 20 µM (active) |
| CCOc1ccc(CNC(=O)c2ccc3c(c2)nnn3C2CCCC2)cc1 | 21.2 | – |
| Cc1cccc(NC(=O)c2ccc(F)c(S(=O)(=O)N(C)C3CCCCC3)c2)c1 | 20.7 | – |
| COc1cc(NC(=O)CSc2nc3nc(C)c(Cc4ccc(C)cc4)c(C)n3n2)cc(OC)c1OC | 28.1 | – |
| Cc1nnc(N2CCC(C(=O)Nc3ccc(F)cc3)CC2)c2nn(-c3ccc(Cl)cc3)c(C)c12 | 16 | – |
| CC(C)NC(=O)C1CCC(Cn2c(=O)c3sccc3n(Cc3ccc(F)cc3)c2=O)CC1 (stereo unspecified) | 17.9 | – |
| COc1ccc(-c2ccc(C(=O)NC(C)C)c3occc23)c(C)c1 | – | 28.2 µM (active) |
| O=C(CSCc1ccc([N+](=O)[O-])cc1)Nc1cccc(C(=O)Nc2ccccc2C(=O)O)c1 | -13.9 | – |
| COC(=O)CN1C(C)=Nc2ccc(Br)cc2C1c1ccccc1 (stereo unspecified) | -3.72 | – |
| CCc1ccccc1NC(=O)N1CCN(C(=O)c2nsc3ccccc23)CC1 | 20.8 | – |
| Cc1cc(Br)cn2c(Cc3cccc(F)c3)c(-c3cccc(Br)c3)nc12 | 0 | – |
| Cc1ccc(S(=O)(=O)c2nc(-c3ccco3)oc2SCC(=O)Nc2ccc(F)cc2)cc1 | 25 | – |
| COC(=O)C1=CN(c2c(C)cc(C)cc2C)C(N)=C(C#N)C1c1cccc(F)c1 (stereo unspecified) | – | 22.4 µM (active) |
| COc1cc(C(=O)Nc2ccc(OCc3cc(=O)n4ccc(C)cc4n3)cc2)cc(OC)c1OC | 0.643 | – |
| Nc1nc(Nc2ccccc2F)nc(NC2CCCCC2)c1[N+](=O)[O-] | -5.06 | – |
| CCCN(CCC)CCNC(=O)Cn1cnc2sc(C)c(S(=O)(=O)N3CCC(C)CC3)c2c1=O | 8.27 | – |
